Assay outcomes as filed in PubChem BioAssay.
Rows were chosen to be rich in hits. Some 11% of all compounds tested hit in one or more screens of this group.
L3MBTL1 block: qHTS Assay for the Inhibitors of L3MBTL1 | Lethal(3)malignant brain tumor-like protein 1 (Homo sapiens), Q9Y468 | AlphaScreen L3MBTL1–H3K9me1 peptide binding | Potency, µM (doses to about 57.1 µM), without a hit: at the highest dose activity, negative = inhibition, usual class: inhibitors | 230,000 tested, 0.66% active | AID 485360, 2010; also: % is scaled to controls: 0 for no effect and ±100 for the full control effect; nearly all actives have a fitted effect of over 60% in size
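L3MBTL1 (50 nM) pre-complexed 30 min with biotinylated H3(1-15)K9me1 peptide (75 nM), then compounds added for 30 min at room temperature; AlphaScreen streptavidin donor/nickel chelate acceptor beads (10 ug/mL final) read after 30 min dark incubation.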
BAZ2B block: qHTS Assay for Inhibitors of BAZ2B; 360,000 tested, 4.4% active; Bromodomain adjacent to zinc finger domain protein 2B (Homo sapiens), Q9UIF8; AlphaScreen BAZ2B-H3K14Ac peptide displacement; Potency, µM (top dose mostly 114 µM), for the others: at the top dose activity change, negative = inhibition, most hits filed as inhibitors; also: % is scaled to controls: 0 for no effect and ±100 for the full control effect; nearly all actives have a fitted effect of over 60% in size
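BAZ2B (50 nM) with biotin-H3(5-23)K14Ac peptide (50 nM) in PBS pH 7.4, 0.01% Tween-20, preformed 30 min, then compound 30 min at room temperature; top concentration 110uM. AlphaScreen streptavidin donor/nickel chelate acceptor beads (10 ug/mL final), 20 min dark, signal read.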
JMJD2A Tudor: qHTS Assay for Inhibitors of JMJD2A-Tudor Domain. AlphaScreen JMJD2A-Tudor / H3K4me3 peptide binding. Lysine-specific demethylase 4A (Homo sapiens), O75164. Potency, µM (highest dose often 114 µM), for the others: top-dose activity change, negative = inhibition, most hits filed as inhibitors. 390,000 tested, 4.4% active; also: % is scaled to controls: 0 for no effect and ±100 for the full control effect; nearly all actives have a fitted effect of over 50% in size
G9a block: qHTS Assay for Inhibitors of Histone Lysine Methyltransferase G9a; Histone-lysine N-methyltransferase EHMT2 (Homo sapiens), Q96KQ7; G9a H3K9 monomethylation, AlphaScreen, 2 h; Potency, µM (highest dose often 102 µM), without a hit: at the top dose activity, negative = inhibition, hits mostly inhibitors; 350,000 tested, 8.8% active; also: % is scaled to controls: 0 for no effect and ±100 for the full control effect; nearly all actives have a fitted effect of over 75% in size
Target sequence (Q96KQ7 913-1193 limits assumed): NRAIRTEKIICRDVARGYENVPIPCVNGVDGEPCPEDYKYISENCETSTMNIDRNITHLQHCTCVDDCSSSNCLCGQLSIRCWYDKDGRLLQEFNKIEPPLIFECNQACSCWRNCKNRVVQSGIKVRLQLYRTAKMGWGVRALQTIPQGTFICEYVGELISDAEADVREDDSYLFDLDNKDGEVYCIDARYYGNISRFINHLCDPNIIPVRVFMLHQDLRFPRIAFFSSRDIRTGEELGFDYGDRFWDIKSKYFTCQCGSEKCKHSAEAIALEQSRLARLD
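Quantitative HTS format: methyltransferase activity on a biotin-tagged H3K9 peptide is measured by AlphaScreen, using a rabbit anti-monomethyl-H3K9 antibody with streptavidin donor and anti-IgG acceptor beads. Final levels are 20 nM enzyme, 500 nM peptide, 20 uM SAM; 2 h RT.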
HP1b binding inh: HTS for Inhibitors of HP1-beta Chromodomain Interactions with Methylated Histone Tails. AlphaScreen HP1-beta / biotin-H3K9me3 peptide binding. Potency, µM (titrated, usually from 114 µM), without a hit: at the top dose activity change, negative = inhibition, usual class: inhibitors. 390,000 tested, 0.56% active; also: nearly all actives have a fitted effect of over 70% in size
Target sequence (P83916 whole entry, looked up): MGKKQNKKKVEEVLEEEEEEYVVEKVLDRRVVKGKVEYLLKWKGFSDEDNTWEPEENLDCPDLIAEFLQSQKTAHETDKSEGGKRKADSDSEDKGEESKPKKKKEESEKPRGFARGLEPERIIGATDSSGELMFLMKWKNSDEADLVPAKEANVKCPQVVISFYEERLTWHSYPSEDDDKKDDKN
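Compound inhibition of the preformed complex between 50 nM HP1-beta and 50 nM biotinylated H3K9me3 peptide was read by AlphaScreen. Buffer was PBS pH 7.4 with 0.01% Tween-20. Incubations ran 30 min at room temperature, with 10 ug/mL donor/acceptor beads.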
Numbers without * were called inactive; ? = inconclusive; nt = not tested or not shown; ! = not active in a repeat; [ ] = dose if it differs, or a comment. Calls follow the shape of the dose curve; as a rule, active = well fitted inhibition curve with a large enough effect; inconclusive = small, poorly fitted or top-dose-only effect; inactive = no such curve, though single readings can be large or run the other way. Potency is read from the fitted curve at half-maximal effect.

SMILES	L3MBTL1 block	BAZ2B block	JMJD2A Tudor	G9a block	HP1b binding inh
Nc1c(C(=O)Nc2ccc(Cl)c(C(F)(F)F)c2)sc2nc(-c3ccncc3)ccc12	nt	2%	-15%	-9%[59 µM]	32%
COc1cccc(OCC(O)CO)c1 (stereo unspecified)	nt	2%	6%	3%[12.7 µM]	29%
O=C(C1CCCN(C2CC(=O)N(c3ccc(Cl)cc3)C2=O)C1)N1CCCC1 (stereo unspecified)	nt	-2%	-6%	79µM*	40%
COc1ccccc1NC(=O)C1=C(C)Nc2nnnn2C1c1ccccc1OC (stereo unspecified)	nt	2%	-15%	-21%[12.7 µM]	34%
Cc1cccnc1N(C(=O)Nc1cccc(Cl)c1)C1=NCC(C)(C)S1	9%	7%	-13%	?	23%
N#CC1=C(N)Oc2nc(-c3ccccc3)[nH]c2C1c1cccnc1 (stereo unspecified)	1%	-3%	-11%	?	30%
COc1ccc(-n2c(Cc3cccn3C)nnc2SCC(=O)Nc2ccc(C(C)=O)cc2)cc1	nt	?	-25%	50µM*	10%
COc1cc(O)c(C(CC(=O)N2CCN(c3ccccc3)CC2)c2ccc(N(C)C)cc2)c(OC)c1 (stereo unspecified)	nt	25µM*	28µM*	?	?
Cc1ccc(C2CC(=O)N(Cc3ccccc3)c3c2c(C)nn3-c2nc(C)cc(C)n2)cc1 (stereo unspecified)	nt	5%	-16%	6%[59 µM]	22%
CCCC(=O)Nc1nc2nc(-c3ccccc3)cc(=O)n2[nH]1	nt	21%	-23%	17%	24%
Cc1cccc(C)c1OCCCn1c(CCNC(=O)C2CCCCC2)nc2ccccc21	nt	-7%	-14%[57.1 µM]	11%[59 µM]	7%[57 µM]
N=c1ncn(Cc2ccccc2)c2nc(SCCOc3ccccc3)[nH]c12	5%	-4%	-1%	79µM*	30%
COc1ccc(S(=O)(=O)N2CCN(Cc3cc(OC)c(O)c(OC)c3)CC2)cc1	nt	50µM*	22µM*	7.1µM*	?
O=C(Nc1cc(=O)[nH]c2ncnn12)c1ccc(Cl)cc1Cl	12%	-2%	79µM*	8.9µM*	16%
COc1ccc(C(c2c(C)[nH]n(-c3ccccc3)c2=O)c2c(C)[nH]n(-c3ccccc3)c2=O)cc1OC	?	?	?	?	-51%
Cc1cccc(NC(=O)CN2CCCCCC2)c1	nt	?	20µM*	14µM*	50µM*
CCCn1c2ccccc2c2cnn(CC(=O)Nc3ccccc3OC)c(=O)c21	nt	4%	-10%	8%[59 µM]	0%
CCOC(=O)c1cc2c(=O)n3ccccc3nc2n(Cc2ccco2)c1=NC(=O)c1cccnc1	-5%	?	?	56µM*	12%
c1ccc(-c2nc(N3CCCCCC3)c3ccccc3n2)nc1	?	50µM*	?	-31%	36%
COc1ccc(OC)c(CN2CCN(S(=O)(=O)c3ccccc3)CC2)c1	nt	?	20µM*	-28%[59 µM]	?
COCCN(C(=O)COC(=O)C1(c2ccccc2)CC1)c1c(N)n(CC(C)C)c(=O)[nH]c1=O	8%	5%	-6%	-47%	25%
S=c1nc(-c2ccccc2)n(Cc2ccco2)c2c1CCCC2	-1%	-4%	nt	?	nt
COCCn1c(SC(C)C(=O)Nc2ccc(N3CCOCC3)cc2)nnc1-c1ccncc1 (stereo unspecified)	-3%	11%	-15%	-34%[59 µM]	13%
CCOCC(=O)Nc1nc(-c2ccccc2)c(CC)s1	nt	-9%	30%	35µM*	19%
CC(C)(C)n1nnnc1C(c1cccc(C#N)c1)N1CCCCCC1 (stereo unspecified)	-4%	-10%	-14%	71µM*	47%
SMILES	L3MBTL1 block	BAZ2B block	JMJD2A Tudor	G9a block	HP1b binding inh
C=CCn1c(CSCc2ccc(F)cc2)n[nH]c1=S	2%	8%	-75%	nt	1%
CCN(CC)CCC(c1ccc(N(C)C)cc1)c1c(OC)cc(OC)c2c(C)cc(=O)oc12 (stereo unspecified)	nt	nt	35µM*	nt	?
CCOC(=O)c1cccc(NC(=O)c2cc(-c3ccc(Cl)s3)nc3ccccc23)c1	nt	6%	-4%	-34%[59 µM]	26%
CC1=NN(c2ccccc2)C(=O)/C1=C/c1cccs1	?	16µM*	40µM*	32µM*	?
O=C(O)c1ccc(COc2ccccc2/C=C2/NC(=O)N(c3cccc(Cl)c3)C2=O)cc1	-6%	79µM*	?	-15%[59 µM]	?
Cc1ccc(N2CCN(C(=O)c3cccs3)CC2)cc1C	1%[2.29 µM]	50µM*	-31%	-8%[0.501 µM]	5%
NNS(=O)(=O)c1ccc(N2CCCC2=O)c([N+](=O)[O-])c1	2%	-17%	25µM*	10µM*	48%
O=[N+]([O-])c1cc([N+](=O)[O-])c2nonc2c1Nc1ccc(O)cc1	-15%	?	50µM*	11µM*	?
CCC/C=C1/CCCOC(C(=O)NCCOC)(C(F)(F)F)C1 (stereo unspecified)	nt	nt	-6%	nt	10%
Cc1ccc(C2N(c3ccc(F)cc3)C(=O)C3CCCN32)cc1 (stereo unspecified)	-12%	-3%	-4%	?	50%
CC(=O)NC1[C@H]([C@H](O)[C@H](O)CO)OC(C(=O)O)=C[C@H]1N=C(N)N (stereo partly specified)	nt	nt	nt	36%[59 µM]	nt
O=C1/C(=C/c2cccs2)SC(=S)N1c1ccccc1	4%	-4%	1%	21%[59 µM]	24%
CCc1ccc(NC(=O)CSc2nc(=O)n(Cc3ccncc3)c3c2CCC3)cc1	nt	1%	9%	8%[59 µM]	23%
Cc1nnc(SCc2cc(=O)c3ccccc3[nH]2)s1	nt	10%	-19%	13%[59 µM]	18%[57 µM]
CN1C(=O)c2ccccc2Sc2ccc(NC(=O)c3ccccc3F)cc21	nt	-8%	-15%	-2%[59 µM]	9%
CN1CCCC(CC2Oc3ccccc3Sc3ccccc32)C1 (stereo unspecified)	-2%	50µM*	8.9µM*	?	?
CCCCC(=O)Nc1ccc(C(=O)NNC(=O)c2ccco2)cc1	2%	1%	-13%	1%	4%
COc1ccc(C2Nc3ccccc3NC3=C2C(=O)CC(C)(C)C3)cc1O (stereo unspecified)	-4%	-1%	13µM*	-16%	-5%
C[C@]12c3[nH]c4ccc(Cl)cc4c3CCN1C(=O)[C@@H](CC(=O)NCCc1ccccn1)C[C@@H]2C(=O)N1CCCCC1	-1%	nt	-29%	nt	23%
C[C@@]12C=CC(=O)C=C1CC[C@@H]1[C@@H]2[C@H](O)C[C@]2(C)[C@@H]1CC[C@]2(O)C(=O)CO	nt	nt	nt	19%[21.5 µM]	nt
COc1ccccc1OCC(O)CN1CCN(CC(=O)Nc2c(C)cccc2C)CC1 (stereo unspecified)	8%	0%	89µM*!	3%[59 µM]	19%
Cc1cccc(C(C(=O)NC2CCCC2)N(C(=O)c2csnn2)C2CCCC2)c1 (stereo unspecified)	nt	4%	-5%	-7%	22%
